# Screens from PubChem BioAssay.
# Many of the other results were omitted from the sample, so hits are more common in it than they were.
# HT1080-NT tox – kills 2HG-producing HT-1080-NT fibrosarcoma cells; HT-1080-NT fibrosarcoma viability, CellTiter-Glo ATP luminescence, 48 h; Potency, µM (series often up to 46.1 µM), actives largely listed as cytotoxic; actives 1.6% (n = 360,000); AID 686970;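 note: NT is the 2HG producing partner of a matched IDH1 knockdown line; nearly all actives have a fitted effect of over 55% in size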
#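 Luminescent CellTiter-Glo readout after 48 hours of compound exposure at 37 degrees C defined viability of HT-1080-NT cells. Activity was normalized to DMSO wells and cell-free media wells; concentration-response curves were fitted and assigned curve classes.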
# IL1B secr inh – inflammasome signaling inhibition, IL-1 beta readout | activity change, % at 57.5 µM | actives 4.7% (n = 360,000) | THP-1 LPS/ATP IL-1B secretion, AlphaLISA, 16 h; stronger effect = lower value; in the data active = activity change below about -50%; inconclusive = mostly about -30% to -49%
#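 Secreted IL-1B measured by AlphaLISA bead assay after 16 h compound exposure of THP-1 cells; compounds (final up to 57.5 uM) added 1 h before LPS (250 ng/mL) and ATP (1.25 mM) stimulation; lower signal means less secretion.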
# 12-LOX inh – ALOX12 (human) lipoxygenase inhibition; actives 1.1% (n = 580,000); P18054; AID 1671190; Potency, µM (doses to about 108 µM), most hits filed as inhibitors; purified 12hLO, xylenol orange hydroperoxide absorbance
# Target sequence (P18054 whole entry, looked up): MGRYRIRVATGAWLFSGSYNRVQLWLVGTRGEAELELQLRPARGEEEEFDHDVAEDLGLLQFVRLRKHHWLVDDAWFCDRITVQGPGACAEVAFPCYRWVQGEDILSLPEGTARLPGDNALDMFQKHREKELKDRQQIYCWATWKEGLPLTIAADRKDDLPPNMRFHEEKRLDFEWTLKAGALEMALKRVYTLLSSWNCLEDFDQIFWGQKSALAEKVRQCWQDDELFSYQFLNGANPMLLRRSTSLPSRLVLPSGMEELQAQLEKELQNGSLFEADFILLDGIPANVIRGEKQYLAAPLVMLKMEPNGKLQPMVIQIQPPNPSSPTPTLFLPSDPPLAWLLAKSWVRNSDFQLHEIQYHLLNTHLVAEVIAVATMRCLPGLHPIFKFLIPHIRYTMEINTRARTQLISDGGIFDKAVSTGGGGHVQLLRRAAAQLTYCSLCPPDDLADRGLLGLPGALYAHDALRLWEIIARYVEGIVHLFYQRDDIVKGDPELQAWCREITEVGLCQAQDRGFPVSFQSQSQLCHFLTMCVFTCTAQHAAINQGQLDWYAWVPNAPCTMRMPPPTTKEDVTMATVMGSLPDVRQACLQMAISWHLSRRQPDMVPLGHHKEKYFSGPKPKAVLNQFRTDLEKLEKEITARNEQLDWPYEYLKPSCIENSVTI
#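 Purified human 12hLO (150 nM final) in 25 mM Hepes, 0.01% Triton X-100, pH 7.0 was preincubated 15 min at room temperature with compound. Then 40 uM arachidonic acid was added, 30 min. Hydroperoxide was read by Fe-XO absorbance ratio 573/405 nm.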
# HT1080 IDH1KD tx – kills HT-1080 cells with IDH1 knockdown; HT-1080 IDH1 knockdown viability, ATP luminescence, 48 h; Potency, µM (doses to about 46.1 µM), actives largely listed as cytotoxic; actives 2% (n = 360,000); AID 686971
#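 HT-1080-IDH1KD cells (IDH1 knocked down), 750/well in RPMI with 5% FBS, treated with compound 48 h at 37 degrees C. Viability by CellTiter-Glo luminescence, normalised to DMSO and no-cell wells; concentration-response curves classed.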
# DT40 TDP1 CPT – DT40-hTDP1 cell growth loss with CPT. chicken DT40 Tdp1-/-;hTDP1 cells + 20 nM CPT, ATP luminescence, 48 h. Potency, µM (titrated, usually from 46.2 µM), most hits filed as inhibitors. actives 12% (n = 420,000); note: nearly all actives have a fitted effect of over 55% in size
#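 Chicken DT40 Tdp1-/- cells stably complemented with human TDP1 were seeded at 400 cells/well in medium containing 20 nM camptothecin, exposed to pin-transferred compounds, and grown at 37 °C for at least 48 hr. Viability was read as ATP luminescence.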
# DT40 TDP1 no CPT – qHTS for Inhibitors of human tyrosyl-DNA phosphodiesterase 1 (TDP1): qHTS in cells in absence of CPT | AID 686978, 2013 | Potency, µM (doses to about 46.2 µM), most hits filed as inhibitors | DT40 Tdp1-/- hTDP1 cells, no CPT, ATP luminescence, 48 h | actives 15% (n = 420,000); note: nearly all actives have a fitted effect of over 55% in size
#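 Camptothecin absent (DMSO only). Human TDP1-complemented DT40 knockout cells, 400 cells/well, 37 °C for minimum 48 hr; ATP measured via CellTiter-Glo, 30 min dark incubation, luminescence.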
# A number is an active result; – = inactive; ? = inconclusive; · = no result shown; ! = not confirmed by another sample; [ ] = dose if it differs, or a comment. Unless noted, calls come from the whole dose curve; as a rule, active = well fitted curve in the direction sought with a large enough effect; inconclusive = small, poorly fitted or top-dose-only effect, or another doubt; inactive = no such curve, though single readings can be large; an effect the other way counts as inactive or inconclusive.
SMILES,HT1080-NT tox,IL1B secr inh,12-LOX inh,HT1080 IDH1KD tx,DT40 TDP1 CPT,DT40 TDP1 no CPT
COc1cc(F)c(C2=CC(=O)C[C@H](c3ccc(F)cc3)C2)cc1F,–,–,–,–,?,–
Cc1ccc(-n2c(SCC(=O)Nc3ccccc3Cl)nc3c(=O)[nH]cnc32)cc1,·,·,–,·,·,·
Cc1ccccc1[S+](=O)([O-])N1CCC2OCCN(Cc3ccccc3F)C(=O)C2C1 (stereo not drawn),·,·,–,·,·,·
Cc1ccc(C(=O)Nc2nc3ccccc3n3nnnc23)cc1,–,–,–,–,–,–
CCOC(=O)C1(Cc2ccccc2)CCN(CC2CC=CCC2)CC1 (stereo not drawn),–,–,–,–,–,?
CCOc1ccc2nc(NC(=O)C3(C)CC3(Br)Br)sc2c1 (stereo not drawn),–,–,–,–,16µM,23µM
CN1c2ccccc2C(C)(C)C12CCCC(=O)N2 (stereo not drawn),–,–,?,–,29µM,?
Cc1nc2ccccc2c2c1CC(C(C)(Cl)Br)O2 (stereo not drawn),?,–,–,?,6.51µM,3.66µM
COC(=O)/C(=C\Nc1ccc(Cl)cc1Cl)NC(=O)c1ccccc1,–,–,–,–,–,?
COc1cc(OC)c(NS(=O)(=O)c2cc(C(=O)N3CCCCCC3)ccc2C)cc1Cl,·,·,–,·,·,·
COc1ccc(C(NC(=O)C2CCN(CCOc3ccc(Cl)cc3Cl)CC2)c2ccccn2)cc1 (stereo not drawn),23µM,-56,–,21µM,?,23µM
COCc1oc2ccc(NS(=O)(=O)c3ccc(C)cc3)cc2c1C(=O)OC,·,·,–,·,3.7µM,2.3µM
Cc1c(Cl)cccc1NC(=O)C1CCCN(C(=O)Cc2cccc3ccccc23)C1 (stereo not drawn),·,·,–,·,·,·
Cc1cc2c(c(=O)n1Cc1ccc3c(c1)OCO3)C(c1ccccc1Cl)C(C#N)=C(N)O2 (stereo not drawn),·,·,–,·,·,·
CC(=O)C1CCC2C3CC=C4CC(SC(=N)N)CCC4(C)C3CCC12C (stereo not drawn),?,-102.7,?,?,13µM,8.2µM
Cc1ccc(CSc2nc3ccncc3n2Cc2nc(-c3ccc(Cl)cc3)oc2C)cc1,·,·,–,·,?,?
Cc1ccc(-c2cnc(CCC(=O)NC(C)c3ccc4c(c3)NC(=O)CO4)o2)cc1C (stereo not drawn),·,·,–,·,·,·
COc1ccc(CCn2c(=S)[nH]c(=O)c3cccnc32)cc1OC,?,·,·,?,0.22µM,0.1µM
Cc1nc(CN2CCOc3cc([S+](=O)([O-])N(C)C)ccc3C2)cs1,·,·,–,·,·,·
CCn1cc([N+](=O)[O-])c(C(=O)Nc2nc(-c3ccc(C)c(C)c3)c(C)s2)n1,?,–,–,10µM,?,–
COc1cc(SC)ccc1C(=O)NCc1ccc(C)cc1,–,–,–,?,16µM,?
CCc1[nH]nc(C(=O)N2CCC3(CC2)C(=O)NCCN3C)c1C,·,·,–,·,·,·
C[C@@]12C(=O)Nc3ccc(Cl)cc3C(=O)N1[C@H]1c3ccccc3OC[C@@H]1[C@@H]2c1ccccc1,–,?,·,–,?,?
CNC(=S)NCCc1ccccc1,–,–,?,–,–,–
CC1CC(C)CN(C(=O)c2cc(S(=O)(=O)N3CCCCC3)ccc2Cl)C1 (stereo not drawn),–,–,–,–,16µM,15µM
SMILES,HT1080-NT tox,IL1B secr inh,12-LOX inh,HT1080 IDH1KD tx,DT40 TDP1 CPT,DT40 TDP1 no CPT
COc1ccc(/C=C/C(=O)O)cc1,–,–,–,–,–,?
CN(Cc1ccccc1)S(=O)(=O)c1ccc(Cl)c(C(=O)Nc2nnc(C3CC3)s2)c1,·,·,–,·,·,·
N=c1sccn1CC(=O)Nc1ccccc1Oc1ccccc1,–,–,–,–,–,–
Cc1cccc(N2C(=O)/C(=C\c3ccc(OC(F)F)cc3)c3ccccc3C2=O)c1,–,–,–,–,?,?
CCOC(=O)C1(Cc2ccccc2)CCN(Cc2cccc(OC)c2O)CC1,–,-50.1,–,–,?,?
COc1ccc(N(CC(=O)N2CC=C(c3ccccc3)CC2)S(=O)(=O)c2c(C)noc2C)cc1,–,–,–,–,?,23µM
COc1ccccc1C(=O)N1CCCN(c2nnc3cccc(C)n23)CC1,·,·,–,·,·,·
CCc1nc(N2CCN(C(=S)NCCCOC)CC2)c2c3c(sc2n1)CCCC3,?,?,–,–,16µM,16µM
CCc1ccc(CN(C)Cc2nc(Cc3cccc(C(F)(F)F)c3)no2)nc1,–,–,–,–,–,?
COc1ccc(NC(=S)N2CCN(C(c3ccccc3)c3ccccc3)CC2)cc1OC,–,–,–,–,–,–
O=C(Nc1nc(-c2ccc(Cl)s2)cs1)c1ccncc1,–,–,–,–,9.2µM,9.2µM
Cc1ccc(S(=O)(=O)c2c(C)cc(C)nc2Oc2cccc(C)c2C)cc1,–,–,–,–,?,18µM
CC(C)(C)c1ccc(O)c(NC(=O)c2cc(F)cc(F)c2)c1,·,·,–,·,·,·
CCCNC(=O)c1ccc2c(c1)nc(C)n2-c1cccc(C)c1,–,–,–,–,16.4µM!,?
CC1CCN(c2oc(-c3ccc([N+](=O)[O-])cc3)nc2C#N)CC1,·,·,–,·,·,·
O=C(NCC1CCCO1)c1cccc(Oc2ccc([N+](=O)[O-])cc2Cl)c1 (stereo not drawn),–,–,–,–,?,21µM
CC(=O)Nc1ccc(NC(=O)NC(C)c2ccc(F)cc2)cc1 (stereo not drawn),·,·,–,·,·,·
O=C(NCC(c1cccs1)N1CCOCC1)c1ccccc1NS(=O)(=O)c1ccc(Br)cc1 (stereo not drawn),–,–,–,–,?,15µM
Cc1ccc(C(=O)N2CCC3(CC2)NC(=O)N(c2ccccc2Cl)N3)cc1C,·,·,1.3µM,·,·,·
Cc1cc(C(=O)Nc2ccc(Br)cn2)no1,·,·,–,·,·,·
COc1ccc2c(c1)C1OCCC1C(c1ccco1)N2 (stereo not drawn),?,?,·,?,23µM,?
Nc1cc(-c2ccccc2)nn1S(=O)(=O)c1ccc(F)cc1,?,–,–,–,29µM,15µM
CCOc1ccc(C(=O)N(C)Cc2cc(Br)ccc2OC)cc1OCC,·,·,–,·,·,·
CC(=O)c1cc2c(cc1O)CCCC2,·,·,–,·,·,·
